Measurements as given in the supplement of paper PMC11732987, “Enantioselective OTUD7B fragment discovery through chemoproteomics screening and high-throughput optimisation” (Communications Chemistry, 2025).

How the values were obtained:
Assay in all cases: log2 ratio of Biotin-Ahx-Ub-VS probe labelling (fragment/DMSO); higher = less target engagement (more negative = stronger competition), active = hit call of the paper (q ≤ 0.05, log2 ratio ≤ -1)
Conditions in all cases: compound concentration: 200 uM; treatment time: 3 h
USP19 = target: T1, USP19 (UniProt O94966)
T1 sequence (whole entry): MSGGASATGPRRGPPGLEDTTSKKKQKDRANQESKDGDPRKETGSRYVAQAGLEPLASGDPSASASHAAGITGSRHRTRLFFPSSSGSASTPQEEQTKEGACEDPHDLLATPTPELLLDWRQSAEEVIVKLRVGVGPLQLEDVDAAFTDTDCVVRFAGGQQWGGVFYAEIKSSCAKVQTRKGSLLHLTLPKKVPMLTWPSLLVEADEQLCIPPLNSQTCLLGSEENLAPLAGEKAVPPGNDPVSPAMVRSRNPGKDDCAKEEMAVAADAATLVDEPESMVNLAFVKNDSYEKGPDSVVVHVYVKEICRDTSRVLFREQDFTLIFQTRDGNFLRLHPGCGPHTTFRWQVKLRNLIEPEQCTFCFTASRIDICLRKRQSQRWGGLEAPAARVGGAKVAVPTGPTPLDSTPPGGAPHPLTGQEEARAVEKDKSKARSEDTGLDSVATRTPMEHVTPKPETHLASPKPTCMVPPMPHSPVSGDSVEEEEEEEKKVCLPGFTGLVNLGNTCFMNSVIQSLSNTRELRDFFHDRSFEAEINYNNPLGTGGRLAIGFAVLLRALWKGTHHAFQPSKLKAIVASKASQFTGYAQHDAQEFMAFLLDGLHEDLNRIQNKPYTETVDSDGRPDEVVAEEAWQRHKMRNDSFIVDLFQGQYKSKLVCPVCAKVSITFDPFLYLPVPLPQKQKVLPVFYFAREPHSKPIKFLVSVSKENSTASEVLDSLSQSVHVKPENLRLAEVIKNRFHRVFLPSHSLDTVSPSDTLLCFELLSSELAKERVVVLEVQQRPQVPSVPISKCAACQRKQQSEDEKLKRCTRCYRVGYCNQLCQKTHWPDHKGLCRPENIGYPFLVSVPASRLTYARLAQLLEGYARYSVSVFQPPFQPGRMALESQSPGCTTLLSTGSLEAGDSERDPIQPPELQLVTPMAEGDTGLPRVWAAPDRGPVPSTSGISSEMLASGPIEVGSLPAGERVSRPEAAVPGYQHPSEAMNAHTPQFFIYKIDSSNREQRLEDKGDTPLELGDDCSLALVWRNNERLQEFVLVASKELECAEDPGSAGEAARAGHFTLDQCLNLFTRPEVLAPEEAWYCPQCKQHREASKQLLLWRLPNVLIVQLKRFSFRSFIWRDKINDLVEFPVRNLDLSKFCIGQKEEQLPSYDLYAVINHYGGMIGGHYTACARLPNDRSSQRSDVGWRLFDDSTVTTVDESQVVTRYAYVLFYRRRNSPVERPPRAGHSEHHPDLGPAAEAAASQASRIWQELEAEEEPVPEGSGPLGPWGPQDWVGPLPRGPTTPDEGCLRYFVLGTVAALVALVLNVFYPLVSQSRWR
In short: (§1)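 HEK293T lysate, 495 µg per sample in Tris/CHAPS/IGEPAL buffer with protease inhibitors, was treated in triplicate with fragment at 200 µM or vehicle for 3 h and then with Biotin-Ahx-Ub-VS at 0.5 µM final for 1 h. Labelled DUBs were NeutrAvidin-enriched, digested with LysC and trypsin, and run by diaPASEF LC-MS/MS. Spectronaut label-free quantities were global-median-normalised, and values are average log2 fragment/vehicle ratios by unpaired t-test on proteins with ≥2 unique peptides.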

USP22 = target: T2, USP22 (UniProt Q9UPT9)
T2 sequence (whole entry): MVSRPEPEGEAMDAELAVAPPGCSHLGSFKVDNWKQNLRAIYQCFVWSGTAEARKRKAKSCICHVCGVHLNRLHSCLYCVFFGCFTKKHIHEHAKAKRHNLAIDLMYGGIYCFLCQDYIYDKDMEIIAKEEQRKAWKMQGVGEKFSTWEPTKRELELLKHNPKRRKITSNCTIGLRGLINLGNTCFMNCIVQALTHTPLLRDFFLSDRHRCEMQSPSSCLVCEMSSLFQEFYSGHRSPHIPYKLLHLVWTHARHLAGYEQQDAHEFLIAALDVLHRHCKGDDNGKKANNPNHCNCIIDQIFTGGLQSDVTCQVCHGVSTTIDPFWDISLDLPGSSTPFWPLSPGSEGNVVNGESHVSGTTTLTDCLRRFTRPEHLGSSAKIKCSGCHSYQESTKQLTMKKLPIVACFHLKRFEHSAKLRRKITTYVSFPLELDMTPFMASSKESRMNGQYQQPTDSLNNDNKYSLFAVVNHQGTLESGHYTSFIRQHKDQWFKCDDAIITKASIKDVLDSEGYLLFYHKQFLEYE
In short: as §1

USP24 = USP24 (UniProt Q9UPU5)
In short: as §1

USP25 = target: T3, USP25 (UniProt Q9UHP3)
T3 sequence (whole entry): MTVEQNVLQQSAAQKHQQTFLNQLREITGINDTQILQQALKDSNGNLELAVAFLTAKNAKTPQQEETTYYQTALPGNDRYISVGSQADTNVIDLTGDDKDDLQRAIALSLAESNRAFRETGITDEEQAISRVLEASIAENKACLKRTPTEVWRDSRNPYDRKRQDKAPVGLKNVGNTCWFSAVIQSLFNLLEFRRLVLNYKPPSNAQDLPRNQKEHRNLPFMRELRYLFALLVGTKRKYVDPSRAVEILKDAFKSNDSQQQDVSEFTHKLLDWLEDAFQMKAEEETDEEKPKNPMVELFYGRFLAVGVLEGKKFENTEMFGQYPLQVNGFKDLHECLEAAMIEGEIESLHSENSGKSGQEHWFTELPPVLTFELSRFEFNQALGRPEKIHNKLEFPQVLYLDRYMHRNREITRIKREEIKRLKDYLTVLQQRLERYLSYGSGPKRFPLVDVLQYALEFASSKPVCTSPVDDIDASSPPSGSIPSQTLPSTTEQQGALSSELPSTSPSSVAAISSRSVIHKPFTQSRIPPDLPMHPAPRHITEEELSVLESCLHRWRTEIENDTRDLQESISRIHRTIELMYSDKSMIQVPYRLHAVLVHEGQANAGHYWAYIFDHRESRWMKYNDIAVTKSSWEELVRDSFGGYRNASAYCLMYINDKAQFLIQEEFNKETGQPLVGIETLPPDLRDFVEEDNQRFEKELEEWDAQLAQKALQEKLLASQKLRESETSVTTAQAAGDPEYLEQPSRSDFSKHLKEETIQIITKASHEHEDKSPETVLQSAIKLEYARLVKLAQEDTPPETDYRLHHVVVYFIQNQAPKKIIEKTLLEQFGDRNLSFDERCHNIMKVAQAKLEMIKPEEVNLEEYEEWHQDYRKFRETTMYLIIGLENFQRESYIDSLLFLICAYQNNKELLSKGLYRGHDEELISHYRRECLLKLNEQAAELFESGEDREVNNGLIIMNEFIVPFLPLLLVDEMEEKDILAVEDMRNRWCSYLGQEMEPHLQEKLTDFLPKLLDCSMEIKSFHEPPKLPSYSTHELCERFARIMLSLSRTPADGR
In short: as §1

USP28 = target: T4, USP28 (UniProt Q96RU2)
T4 sequence (whole entry): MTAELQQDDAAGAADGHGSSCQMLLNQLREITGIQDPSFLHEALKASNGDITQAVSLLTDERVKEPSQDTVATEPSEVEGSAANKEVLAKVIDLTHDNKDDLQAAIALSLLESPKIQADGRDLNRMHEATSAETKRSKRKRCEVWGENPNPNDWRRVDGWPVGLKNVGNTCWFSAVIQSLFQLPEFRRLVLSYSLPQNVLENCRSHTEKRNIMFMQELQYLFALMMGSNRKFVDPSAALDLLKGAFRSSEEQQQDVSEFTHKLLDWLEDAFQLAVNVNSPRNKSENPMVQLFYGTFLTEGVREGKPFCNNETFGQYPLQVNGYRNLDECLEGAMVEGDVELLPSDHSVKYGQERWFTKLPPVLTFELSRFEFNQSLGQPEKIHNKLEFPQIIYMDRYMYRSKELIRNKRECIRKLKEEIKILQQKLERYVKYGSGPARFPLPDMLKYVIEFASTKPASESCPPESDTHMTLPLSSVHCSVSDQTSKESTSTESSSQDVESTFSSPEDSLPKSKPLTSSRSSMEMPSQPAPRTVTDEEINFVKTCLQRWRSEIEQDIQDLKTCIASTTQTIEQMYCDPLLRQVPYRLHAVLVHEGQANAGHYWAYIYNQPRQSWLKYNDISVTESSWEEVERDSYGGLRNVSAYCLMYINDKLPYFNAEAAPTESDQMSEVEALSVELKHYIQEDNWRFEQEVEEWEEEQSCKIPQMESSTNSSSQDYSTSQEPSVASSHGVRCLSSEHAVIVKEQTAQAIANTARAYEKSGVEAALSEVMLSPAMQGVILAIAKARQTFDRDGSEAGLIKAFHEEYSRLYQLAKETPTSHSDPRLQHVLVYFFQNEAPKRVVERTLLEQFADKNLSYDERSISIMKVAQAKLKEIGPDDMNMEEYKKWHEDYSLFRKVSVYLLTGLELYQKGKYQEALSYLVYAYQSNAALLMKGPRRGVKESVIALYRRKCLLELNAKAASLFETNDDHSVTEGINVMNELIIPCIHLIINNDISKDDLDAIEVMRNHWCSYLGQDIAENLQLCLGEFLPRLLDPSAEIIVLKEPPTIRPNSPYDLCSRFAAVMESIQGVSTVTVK
In short: as §1

Measured: log2 ratio of Biotin-Ahx-Ub-VS probe labelling

USP24, sequence (Q9UPU5 whole entry): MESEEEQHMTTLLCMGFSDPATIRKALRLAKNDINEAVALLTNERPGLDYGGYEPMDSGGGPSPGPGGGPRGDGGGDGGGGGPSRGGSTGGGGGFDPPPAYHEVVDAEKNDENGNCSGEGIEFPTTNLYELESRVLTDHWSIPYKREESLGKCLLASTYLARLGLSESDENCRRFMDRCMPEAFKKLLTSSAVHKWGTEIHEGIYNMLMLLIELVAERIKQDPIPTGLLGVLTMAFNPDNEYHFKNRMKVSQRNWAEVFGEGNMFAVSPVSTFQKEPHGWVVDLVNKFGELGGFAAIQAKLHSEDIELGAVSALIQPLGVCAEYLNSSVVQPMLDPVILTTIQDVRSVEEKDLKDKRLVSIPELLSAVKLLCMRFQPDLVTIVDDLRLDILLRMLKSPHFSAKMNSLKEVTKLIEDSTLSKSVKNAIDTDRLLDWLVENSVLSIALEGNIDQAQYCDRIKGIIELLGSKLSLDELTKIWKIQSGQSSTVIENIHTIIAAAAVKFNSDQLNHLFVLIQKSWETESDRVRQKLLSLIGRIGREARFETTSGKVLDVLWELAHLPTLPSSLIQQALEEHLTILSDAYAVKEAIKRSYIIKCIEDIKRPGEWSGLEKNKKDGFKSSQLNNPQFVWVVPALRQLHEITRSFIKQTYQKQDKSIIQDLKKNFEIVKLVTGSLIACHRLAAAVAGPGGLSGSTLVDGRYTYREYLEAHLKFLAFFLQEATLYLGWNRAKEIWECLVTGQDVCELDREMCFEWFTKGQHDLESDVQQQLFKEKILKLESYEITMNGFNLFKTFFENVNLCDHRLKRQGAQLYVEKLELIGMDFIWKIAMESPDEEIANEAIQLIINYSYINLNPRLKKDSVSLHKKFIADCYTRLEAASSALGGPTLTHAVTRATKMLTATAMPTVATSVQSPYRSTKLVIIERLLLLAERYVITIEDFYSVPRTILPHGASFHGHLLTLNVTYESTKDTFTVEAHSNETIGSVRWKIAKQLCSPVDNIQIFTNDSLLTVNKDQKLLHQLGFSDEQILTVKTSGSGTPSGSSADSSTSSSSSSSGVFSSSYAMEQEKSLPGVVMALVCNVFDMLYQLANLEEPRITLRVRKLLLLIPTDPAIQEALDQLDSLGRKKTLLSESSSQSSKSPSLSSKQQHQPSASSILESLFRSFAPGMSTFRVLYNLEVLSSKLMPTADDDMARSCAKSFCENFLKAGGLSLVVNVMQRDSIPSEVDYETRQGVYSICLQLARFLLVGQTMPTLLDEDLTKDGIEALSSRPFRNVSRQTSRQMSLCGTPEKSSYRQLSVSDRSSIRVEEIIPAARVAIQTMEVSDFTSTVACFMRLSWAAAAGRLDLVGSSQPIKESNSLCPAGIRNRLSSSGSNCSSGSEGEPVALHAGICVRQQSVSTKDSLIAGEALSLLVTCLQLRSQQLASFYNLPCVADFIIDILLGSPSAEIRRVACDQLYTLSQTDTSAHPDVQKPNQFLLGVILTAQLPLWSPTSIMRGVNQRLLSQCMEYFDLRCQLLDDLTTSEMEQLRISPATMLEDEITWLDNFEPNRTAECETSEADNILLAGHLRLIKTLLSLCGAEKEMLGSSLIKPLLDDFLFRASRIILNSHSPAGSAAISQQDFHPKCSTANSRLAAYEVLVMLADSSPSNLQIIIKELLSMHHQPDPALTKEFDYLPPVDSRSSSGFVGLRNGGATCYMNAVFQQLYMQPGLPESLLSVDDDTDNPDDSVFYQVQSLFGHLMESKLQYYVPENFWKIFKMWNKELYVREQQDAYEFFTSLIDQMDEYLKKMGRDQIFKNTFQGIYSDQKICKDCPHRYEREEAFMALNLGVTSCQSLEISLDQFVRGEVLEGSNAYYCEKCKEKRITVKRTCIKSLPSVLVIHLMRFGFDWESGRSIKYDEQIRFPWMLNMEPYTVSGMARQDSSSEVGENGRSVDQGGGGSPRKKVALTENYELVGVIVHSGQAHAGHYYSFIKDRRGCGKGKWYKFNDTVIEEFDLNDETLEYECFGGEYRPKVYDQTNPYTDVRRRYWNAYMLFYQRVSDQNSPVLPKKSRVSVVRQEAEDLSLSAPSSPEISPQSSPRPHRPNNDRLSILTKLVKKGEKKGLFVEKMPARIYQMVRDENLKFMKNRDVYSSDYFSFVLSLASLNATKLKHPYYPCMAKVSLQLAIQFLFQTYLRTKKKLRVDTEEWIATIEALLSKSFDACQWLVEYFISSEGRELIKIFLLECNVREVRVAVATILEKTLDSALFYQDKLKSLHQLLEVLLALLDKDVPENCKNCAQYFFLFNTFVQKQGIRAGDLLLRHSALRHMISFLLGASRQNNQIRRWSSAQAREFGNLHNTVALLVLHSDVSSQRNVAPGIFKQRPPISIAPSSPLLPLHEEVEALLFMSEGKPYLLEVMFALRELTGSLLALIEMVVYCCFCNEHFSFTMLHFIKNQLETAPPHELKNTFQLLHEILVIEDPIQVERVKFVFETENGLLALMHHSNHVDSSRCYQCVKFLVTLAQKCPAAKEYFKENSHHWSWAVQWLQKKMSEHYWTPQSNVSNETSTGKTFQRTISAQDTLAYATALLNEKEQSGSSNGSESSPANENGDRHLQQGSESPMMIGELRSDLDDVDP

Cl.O=C(CCl)N1CCCC(c2ncc[nH]2)C1 (stereo not given)
inactive: USP19 -0.0532 | USP22 0.0588 | USP24 -0.108 | USP25 -0.511 | USP28 -0.212
